Compound activity (PubChem BioAssay)
Many of the other results were omitted from the sample, so hits are more common in it than they were.
HT1080 IDH1KD tx: toxicity to HT-1080 IDH1 knockdown cells (counter line); HT-1080 IDH1 knockdown viability, ATP luminescence, 48 h; Potency, µM (top dose mostly 46.1 µM), most hits filed as cytotoxic; 2% of 360,000 active
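Luminescent ATP read-out (CellTiter-Glo, 10 min at room temperature) after 48 h compound exposure at 37 °C gave viability of IDH1-knockdown HT-1080 cells. Activity was normalised to DMSO and cell-free wells, then fitted as concentration-response curves.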
ALOX12 inh: blocks human arachidonate 12S-lipoxygenase; P18054; purified 12hLO, xylenol orange hydroperoxide absorbance; AID 1671190; 1.1% of 580,000 active; Potency, µM (doses to about 108 µM), usual class: inhibitors
Target sequence (P18054 whole entry, looked up): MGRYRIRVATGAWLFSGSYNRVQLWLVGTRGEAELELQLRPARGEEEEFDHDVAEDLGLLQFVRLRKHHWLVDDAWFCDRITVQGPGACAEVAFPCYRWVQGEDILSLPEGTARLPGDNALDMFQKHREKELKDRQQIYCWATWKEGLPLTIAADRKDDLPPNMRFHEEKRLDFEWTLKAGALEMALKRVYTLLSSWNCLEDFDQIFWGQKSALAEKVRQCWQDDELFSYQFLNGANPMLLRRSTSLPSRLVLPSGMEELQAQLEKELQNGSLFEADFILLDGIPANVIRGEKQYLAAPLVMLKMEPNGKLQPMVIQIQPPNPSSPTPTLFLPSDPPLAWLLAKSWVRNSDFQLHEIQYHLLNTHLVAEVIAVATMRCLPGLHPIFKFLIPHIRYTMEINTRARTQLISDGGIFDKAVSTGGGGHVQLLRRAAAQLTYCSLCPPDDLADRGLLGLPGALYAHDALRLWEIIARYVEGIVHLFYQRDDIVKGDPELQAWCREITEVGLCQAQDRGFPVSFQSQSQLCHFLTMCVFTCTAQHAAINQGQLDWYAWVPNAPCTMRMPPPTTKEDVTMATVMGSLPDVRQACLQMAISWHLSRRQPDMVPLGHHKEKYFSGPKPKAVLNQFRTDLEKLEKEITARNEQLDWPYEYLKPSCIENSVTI
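Hydroperoxide product was detected by ferrous iron/xylenol orange as the 573 to 405 nm absorbance ratio. Arachidonic acid at 40 uM (final) was turned over for 30 min at room temperature by 150 nM human 12hLO, pH 7.0 Hepes buffer, after 15 min compound preincubation.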
TDP1 cell noCPT: qHTS for Inhibitors of human tyrosyl-DNA phosphodiesterase 1 (TDP1): qHTS in cells in absence of CPT | DT40 Tdp1-/- hTDP1 cells, no CPT, ATP luminescence, 48 h | 15% of 420,000 active | Potency, µM (highest dose often 46.2 µM), actives largely listed as inhibitors; further: nearly all actives have a fitted effect of over 55% in size
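Cells were dispensed at 400 per well, compounds added by pin tool, plates incubated ≥48 hr at 37 °C, then CellTiter-Glo added for 30 min at room temperature before luminescence reading. Line: DT40 Tdp1-/- complemented with hTDP1; camptothecin omitted.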
HT1080NT lethal: kills 2HG-producing HT-1080-NT fibrosarcoma cells; HT-1080-NT fibrosarcoma viability, CellTiter-Glo ATP luminescence, 48 h; Potency, µM (titrated, usually from 46.1 µM), actives largely listed as cytotoxic; 1.6% of 360,000 active; AID 686970;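 further: NT is the 2HG producing partner of a matched IDH1 knockdown line; nearly all actives have a fitted effect of over 55% in size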
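Read-out is CellTiter-Glo luminescence after 10 minutes at room temperature, following 48 hours' compound treatment of HT-1080-NT cells (750 cells/well, RPMI, 5% FBS, 37 degrees C).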
IL-1B inflam inh: inhibitors of inflammasome signaling (IL-1 beta secretion). THP-1 LPS/ATP IL-1B secretion, AlphaLISA, 16 h; hits give low values. activity change, % at 57.5 µM. 4.7% of 360,000 active. AID 743279; in the data active means activity change below about -50%; inconclusive means mostly about -30% to -49%
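Secreted IL-1B measured by AlphaLISA bead assay after 16 h compound exposure of THP-1 cells; compounds (final up to 57.5 uM) added 1 h before LPS (250 ng/mL) and ATP (1.25 mM) stimulation; lower signal means less secretion.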
DT40 TDP1 CPT: growth inhibition of DT40 Tdp1-/-;hTDP1 cells with camptothecin (screen for TDP1 inhibitors); chicken DT40 Tdp1-/-;hTDP1 cells + 20 nM CPT, ATP luminescence, 48 h; Potency, µM (top dose mostly 46.2 µM), usual class: inhibitors; 12% of 420,000 active; further: nearly all actives have a fitted effect of over 55% in size
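Chicken DT40 Tdp1-/- cells complemented with human TDP1, 400 cells/well, exposed to compounds plus 20 nM camptothecin for at least 48 h at 37 C; viability read as ATP content by CellTiter-Glo luminescence.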
Hits are given with their value; – = inactive; ? = inconclusive; · = no result given; [ ] = another dose, or the depositor's remark. Unless noted, the call rests on the fitted dose curve; in most records, active means well fitted curve in the direction sought with a large enough effect; inconclusive means small, poorly fitted or top-dose-only effect, or another doubt; inactive means no such curve, though single readings can be large; an effect the other way counts as inactive or inconclusive.

SMILES	HT1080 IDH1KD tx	ALOX12 inh	TDP1 cell noCPT	HT1080NT lethal	IL-1B inflam inh	DT40 TDP1 CPT
COc1cc2c(cc1NC(=O)CN1CCN(S(=O)(=O)c3ccccc3F)CC1)oc1ccccc12	–	–	21µM	–	–	15µM
COc1cc(OC)cc(OCc2nc3c(n2Cc2ccccc2)C(=O)N(Cc2ccccc2C#N)CCN3)c1	·	–	·	·	·	·
COc1ccc(C2c3ccc(O)cc3Oc3ncn4nc(COc5ccc(C)cc5)nc4c32)cc1OC (configuration not stated)	·	–	·	·	·	·
COc1cc(NC(=O)c2ccccc2)c(OC)cc1Cl	–	–	?	–	–	–
COC(=O)c1ccc(CNC(=O)c2nccnc2N)cc1	·	–	·	·	·	·
CCC1CN(C(=O)N2CCC(C(=O)NCCc3ccc(OC)c(OC)c3)CC2)c2ccccc2O1 (configuration not stated)	–	–	?	–	–	?
O=C1CCCc2[nH]c3cccc(/C(=C/c4ccccc4)c4ccccc4)c3c21	–	–	18.4µM	–	–	?
CCCCNc1c(-c2ccc(OC)c(SC3CCCCC3)c2)nc2ccc(Cl)cn12	–	?	23µM	–	–	21µM
Cc1ccc(CC(=O)N(C)CC(=O)Nc2ccc(N3CCOCC3)cc2)cc1C	–	–	–	–	–	13µM
CCCc1ccc(C(=O)/C(C#N)=C\c2cn[nH]c2C(C)(C)C)cc1	·	–	·	·	·	·
COc1ccc(CCNC(=O)c2ccc(Cl)c(S(=O)(=O)N(C)c3ccccc3)c2)cc1	–	–	16.4µM	–	?	20.6µM
COc1ccccc1NC(=O)C(C)N(c1ccccc1)S(C)(=O)=O (configuration not stated)	·	–	·	·	·	·
COc1ccc2c(c1)cc(C(=O)Nc1ccc(F)cc1)n2C	·	–	·	·	·	·
CC(C)c1ccc(C(=O)NCCCNC(=O)c2cc3ccccc3[nH]2)cc1	·	–	·	·	·	·
Cc1ccc2sc(N(CCCN(C)C)C(=O)CN3C(=O)c4ccccc4C3=O)nc2c1C	?	?	21µM	16µM	?	21µM
CC1=C(C(=O)N2CCCCCC2)CC(CC(=O)NCCc2ccccn2)C(=O)N1Cc1ccccc1 (configuration not stated)	–	–	–	–	–	–
Cc1cc(-c2nc(-c3ccc(S(=O)(=O)N4CCOCC4)cc3)cs2)ccc1F	·	–	·	·	·	·
COc1ccccc1SC(C)C(=O)NC1CCCC1 (configuration not stated)	·	–	·	·	·	·
Cn1c(=O)c2c(nc(Oc3ccc(-c4ccccc4)cc3)n2C)n(C)c1=O	–	–	?	–	–	–
O=Cc1c(-c2ccc(Cl)cc2)[nH]c2ccc(Br)cc12	·	–	·	·	·	·
COc1cc(C(=O)NC(c2ccc(Cl)cc2)c2cc(Cl)c3cccnc3c2O)cc(OC)c1OC (configuration not stated)	·	–	5.17µM	·	·	10.3µM
COC(C(=O)N/N=C(\C)CC(C)(C)c1ccccc1)c1ccccc1 (configuration not stated)	·	–	·	·	·	·
O=C1CC2(CCN(C(=O)COc3ccc(Cl)cc3)CC2)Oc2ccccc21	–	?	18µM	–	-55	?
CCc1nc2c(OCc3ccc(F)cc3)cccn2c1N(C)C(=O)CC(C)C	–	–	?	–	–	?
COc1cc(OC)cc(-c2c(-c3cccs3)c3cc(-c4cnc(N)nc4)ccc3n2C)c1	?	?	?	?	–	23µM
SMILES	HT1080 IDH1KD tx	ALOX12 inh	TDP1 cell noCPT	HT1080NT lethal	IL-1B inflam inh	DT40 TDP1 CPT
N#Cc1ccc(CN2CCCN(CC(=O)N3CCN(C4CCS(=O)(=O)C4)CC3)CC2)cc1 (configuration not stated)	·	–	·	·	·	·
C[C@]12CCC3c4ccc(OC(=O)c5ccccc5)cc4CCC3C1CCC2=O (some centres not stated)	·	·	–	·	·	–
COc1c2ccoc2c(OC(C)=O)c2oc(C)cc(=O)c12	–	–	?	–	-51	–
COc1ccc(CC(=O)Nc2cccc(-c3nnc(-c4cccc(C)c4)o3)c2)cc1OC	–	?	23.1µM	–	–	?
NC(=O)c1c(NC(=O)c2cccs2)sc2c1CCCCCC2	–[9.24 µM]	?	?	?	-84	?
CCC(CC)C(=O)N(C)c1c(C)nc2c(OCc3ccc(Cl)cc3)cccn12	?	?	?	?	–	8.2µM
CNC(=O)c1[nH]cnc1C(=O)Nc1cccc(C)c1	–	–	–	–	–	–
CC1(c2ccccc2)N(Cc2ccccc2)C(=O)OC12CCN(c1cccnc1)CC2 (configuration not stated)	·	–	·	·	·	·
CCOC(=O)c1nc2ccccc2nc1N1CCN(c2cccc(C)c2C)CC1	·	–	·	·	·	·
CCOc1ccccc1OCCCC(=O)N1CCN(S(=O)(=O)c2ccc(C)cc2C)CC1	–	–	–	–	–	21µM
CC1CCCN(S(=O)(=O)c2ccc(C(=O)Nc3nnc(-c4ccco4)o3)cc2)C1 (configuration not stated)	–	–	7.31µM	–	–	8.2µM
Cc1ccc(CN2C(=O)CSCC2(C)C(=O)NCc2ccccc2)cc1 (configuration not stated)	–	–	?	–	–	21µM
CCCc1cc(=O)oc2cc(O[C@@H]3O[C@H](CO)[C@@H](O)[C@H](O)[C@H]3O)ccc12	–	–	–	–	–	–
CC(=O)N1CCN(C(=O)c2ccc3c(ccn3Cc3ccccc3)c2)CC1	·	–	·	·	·	·
Cc1cc(C(=O)CSc2cccc[n+]2[O-])c(C)n1-c1ccc(OC(F)F)cc1	–	–	?	–	–	21µM
CCCCNC(=O)c1nc(C2CCN(S(=O)(=O)c3ccc(F)c(F)c3)CC2)oc1-c1ccccc1	–	–	6.5µM	–	–	10µM
Cc1cccc(NS(=O)(=O)c2ccc(C)c(C(=O)NCC(c3cccs3)N(C)C)c2)c1 (configuration not stated)	–	–	?	–	–	18µM
COCCn1c(C)cc(C(=O)N2CCCC(Cc3noc(-c4cnccn4)n3)C2)c1C (configuration not stated)	·	–	·	·	·	·
